# PLK1 PBD block: inhibitors of human PLK1 polo-box domain binding | Plk1 PBD binding of FITC phosphopeptide, fluorescence polarization | hit rate 2.8% among 360,000 | Potency, µM, actives largely listed as inhibitors | P53350 | AID 720504; also: series mostly up to about 57 µM; nearly all actives have a fitted effect of over 65% in size
# RORgamma inh: inhibitors of mouse ROR gamma transcriptional activity. Drosophila S2 Gal4-RORgamma UAS-luciferase reporter, 20 h. Potency, µM (highest dose often 53.6 µM), actives largely listed as inhibitors. hit rate 5.4% among 310,000; also: nearly all actives have a fitted effect of over 60% in size
#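 ROR gamma transcriptional activity was tracked as Gal4-UAS luciferase output in stably transfected Drosophila Schneider cells, with compound added 1 hr before 700 uM copper sulfate induction and a 20 hr ambient-temperature incubation.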
# ALDH1A1 inh: ALDH1A1 (human) enzyme inhibition. Potency, µM (top dose mostly 75.3 µM), most hits filed as inhibitors. Purified ALDH1A1, NADH fluorescence, propionaldehyde substrate. P00352. hit rate 7.3% among 220,000. AID 1030; active = well fitted inhibition curve with a large enough effect, not every such curve was filed as active; inconclusive = small, poorly fitted or top-dose-only effect, or another doubt; inactive = no such curve, though single readings can be large or run the other way
# Target sequence (P00352 whole entry, looked up): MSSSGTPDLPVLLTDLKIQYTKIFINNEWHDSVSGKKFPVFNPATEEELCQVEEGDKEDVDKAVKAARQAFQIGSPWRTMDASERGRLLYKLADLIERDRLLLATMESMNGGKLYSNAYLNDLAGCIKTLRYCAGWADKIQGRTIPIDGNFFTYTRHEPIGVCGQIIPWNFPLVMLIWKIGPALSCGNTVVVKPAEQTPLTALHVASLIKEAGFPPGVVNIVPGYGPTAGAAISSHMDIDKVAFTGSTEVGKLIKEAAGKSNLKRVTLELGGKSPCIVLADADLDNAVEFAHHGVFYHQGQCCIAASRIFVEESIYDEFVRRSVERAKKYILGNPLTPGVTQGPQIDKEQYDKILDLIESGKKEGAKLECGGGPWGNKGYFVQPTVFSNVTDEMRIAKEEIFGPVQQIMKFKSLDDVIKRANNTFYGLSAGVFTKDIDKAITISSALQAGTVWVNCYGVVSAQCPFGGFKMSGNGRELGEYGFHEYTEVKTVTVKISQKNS
# Gal4-VP16 FLuc: Gal4-VP16 reporter inhibition counter-screen. Drosophila S2 Gal4-VP16 UAS-luciferase, luminescence, 20 h. hit rate 3.5% among 310,000. Potency, µM (titrated, usually from 53.6 µM), most hits filed as inhibitors;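 also: Gal4-VP16 expression switched on by copper sulfate through the metallothionein promoter; nearly all actives have a fitted effect of over 50% in size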
# Sfp inh: blocks B. subtilis Sfp PPTase activity | Q9F4F7 | Biochemical Sfp PPTase activity, qHTS | Potency, µM, usual class: inhibitors | hit rate 3.5% among 310,000;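 also: the enzyme is Sfp with the accession as filed and its product quenches rhodamine fluorescence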
#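 Buffer: 50 mM Hepes-Na pH 7.6, 10 mM MgCl2, 0.01% Nonidet P-40, 0.01% BSA. Enzyme 15 nM, pre-exposed to compound 15 min; substrates then added and fluorescence change tracked over 30 min.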
# Numbers stand for hits; 0 = inactive; ? = inconclusive; - = no result shown; [ ] = dose if it differs, or a comment. Rows were chosen to be rich in hits. Some 12% of all compounds tested hit in one or more screens of this group. Unless noted, calls follow the shape of the dose curve; as a rule, active = well fitted curve in the direction sought with a large enough effect; inconclusive = small, poorly fitted or top-dose-only effect, or another doubt; inactive = no such curve, though single readings can be large; an effect the other way counts as inactive or inconclusive.
SMILES,PLK1 PBD block,RORgamma inh,ALDH1A1 inh,Gal4-VP16 FLuc,Sfp inh
Cc1cc(C)c(Nc2cc(S(=O)(=O)O)c(N)c3c2C(=O)c2ccccc2C3=O)c(C)c1,24µM,0,25µM,?,50µM
COc1ccc(N2C(=O)CSC23C(=O)N2c4c(cccc43)C(C)=CC2(C)C)cc1 (stereo not given),0,0,0,0,0
O=C(N/N=C/c1ccc(O)cc1)c1ccc(NC(=O)c2ccccc2Br)cc1,0,0,?,0,0
C=CCC(Nc1ccccc1)C12C=CC(O1)C(C(=O)OC)=C2C(=O)OC (stereo not given),?,5.6µM,0,6.3µM,0
C[C@@H](C(=O)Nc1ccc2ccccc2c1)[C@H]1C[C@]1(C)[C@H](NC(=O)c1ccccc1)c1ccccc1,-,?,0.794µM,0,0
Cn1nc(C(C)(C)C)cc1C(=O)NCc1ccc2c(c1)OCO2,0,0,-,1µM,0
NC(=O)c1cc[n+](CC2=C(C(=O)[O-])N3C(=O)[C@@H](NC(=O)Cc4cccs4)[C@@H]3SC2)cc1,-,0[2.98 µM],0,0,0
CCCC1S/C(=N/N=C/c2cccs2)NC1=O (stereo not given),17µM,0.22µM,0,0.4µM,0
COc1ccc(C2=CC3=C(Br)C(=O)C(C)(OC(=O)c4cccs4)C(=O)C3=CO2)cc1 (stereo not given),8.44µM,0,0,0,0
Cc1c(Cl)cccc1NC(=S)NCCC(C)C,0,4.47µM,0,6.31µM,0
COCCNC(=O)C1(C)CCCN(Cc2noc(-c3ccccc3OC)n2)C1 (stereo not given),0,-,-,-,-
CC1=C(C(=O)Nc2ccc(F)c(F)c2)C(c2cccs2)NC(=S)N1 (stereo not given),0,0,0.63µM,0,0
O=[N+]([O-])c1cccc(S(=O)(=O)c2ccc(NCCO)c([N+](=O)[O-])c2)c1,13µM,0,0,0,0
Cn1nnnc1SCC(=O)Nc1cc(S(=O)(=O)N2CCCCC2)ccc1Cl,0,-,-,-,-
c1ccc(OCCn2c(-c3ccco3)nc3ccccc32)cc1,?,11µM,?,0,50µM
O=C(COc1ccccc1)OCC(=O)c1ccc(O)cc1O,0,-,-,-,-
CC[C@H](C)[C@H]1CNC(=S)N1CC1CCN(CC)CC1,0,-,-,-,-
CC(c1ccccc1)N1C(=O)c2ccc(C(=O)NCc3ccco3)cc2C1=O (stereo not given),0,0,?,0,0
CSc1ccc(CN2CCC(C)(Oc3ccc(C(C)=O)cc3)C2)cc1 (stereo not given),0,-,-,-,-
CCOC(=O)N1CCN(C(=S)NC(=O)c2nn(C)cc2Br)CC1,0,17.8µM,0,?,?
CC(C(=O)NC1CCCC1)N(C(=O)c1ccc(-c2ccccc2)[nH]1)c1ccccc1F (stereo not given),0,0,?,0,0
CCN(CC)S(=O)(=O)c1cc(NC(=O)COC(=O)Cn2cnc3ccccc32)ccc1C,0,0,20µM,0,0
C[C@H](CO)N1C[C@H](C)[C@@H](CN(C)S(=O)(=O)c2ccc(F)cc2)OCc2cn(nn2)CCCC1=O,0,-,-,-,-
CCOC(=O)C(=O)NCc1ccc(/C=C2/N=C(C)C(C(=O)OCC)=C2O)o1,0,0,0,0,22µM
N#Cc1cc2c([nH]c1=S)CCCC2,21µM,0,8.9µM,0,11µM
SMILES,PLK1 PBD block,RORgamma inh,ALDH1A1 inh,Gal4-VP16 FLuc,Sfp inh
CC(=O)NC1C(O)O[C@H](C(=O)O)[C@@H](O)[C@@H]1O (stereo not given in full),-,0,-,0,0
CCOc1cccc(C(=O)NNC(=O)C2C3C=CC(C3)C2C(=O)O)c1 (stereo not given),0,0,-,0,35.5µM
Cc1ccc(S(=O)(=O)N2CCN(C(=O)COC(=O)/C=C/c3ccc(OC(F)F)cc3)CC2)cc1,0,-,-,-,-
CC1(C)CC(=O)C(C=NCCO)=C(O)C1,27µM,0,0,0,0
CCCCn1c(SCC(N)=O)nc2sc3c(c2c1=O)CCC3,0,0,-,0,0
CCOC(=O)c1sc(SCC(=O)Nc2ccc(N(C)C)cc2)nc1N,0,0,22.4µM,0,0
Clc1ccc(-c2nc(-c3ccccn3)no2)cc1Cl,0,0,0,0,0
C/C=C/C(=O)N1CC2(CC(c3cccc(NC(=O)CC)c3)=NO2)C[C@H]1C(N)=O (stereo not given in full),0,0,-,0,0
Clc1cc2c(c(CSC3=NCN(CC4CC4)CN3)c1)OCOC2,-,-,0[13.5 µM],-,-
CN(CC#CC1(O)c2ccccc2-c2ccccc21)Cc1ccccc1,0,0[10 µM],0,0,45µM
Cc1c(Cl)cccc1NC(=S)NCCC(c1ccccc1)c1ccccc1,0,0.631µM,?,1.26µM,0
C=C(C)Cn1c(SCC#N)nc2ccccc2c1=O,0,0,10µM,0,0
CC(C)c1ccc(NC(=O)Nc2nnc([C@@H]3C[C@H](O)[C@@H](CO)O3)s2)cc1,0,-,-,-,-
CCC(C)Nc1nc(SC(C(C)=O)C(C)=O)nc(N(C)C)n1 (stereo not given),0,13µM,0,?,0
CCOC(=O)c1sc(NC(=O)Nc2ccc(Cl)cc2)cc1C,0,?,0,0[0.365 µM],0
C[C@@H]1CN([C@@H](C)CO)C(=O)CCCn2nncc2CO[C@H]1CN(C)C(=O)Nc1cccc(Oc2ccccn2)c1,0,-,-,-,-
Cc1ccc(NC(=O)Cn2ccsc2=N)c([N+](=O)[O-])c1,0,0,7.08µM,0,0
Cc1ccc(NC(=S)NC(NC(=O)c2ccccc2)C(Cl)(Cl)Cl)c(C)c1 (stereo not given),0,?,?,?,0
CCCN(CC(=O)Nc1ccccc1C)C(=O)C1CC(=O)N(Cc2ccccc2)C1 (stereo not given),0,-,-,-,-
CCNC(=S)N/N=C/c1cccs1,0,0.794µM,0,1.41µM,0
COC(=O)c1c(NC(=S)Nc2ccccc2Cl)sc(C)c1C,0,2.8µM,?,6.3µM,?
CCOC(=O)c1ccc(N2CC(O)=C(c3nc4ccccc4c(=O)[nH]3)C2=N)cc1,0,0,?,0,0
NNS(=O)(=O)c1ccc(N2CCCC2=O)c([N+](=O)[O-])c1,27µM,0,18µM,0,?
N#Cc1ccccc1NCc1ccccc1,0,?,0,0,0
COCOCCn1cc(CN2CCS(=O)(=O)N(Cc3ccc(-c4ccncc4)cc3)C(CC(C)C)C2=O)nn1 (stereo not given),0,-,-,-,-
SMILES,PLK1 PBD block,RORgamma inh,ALDH1A1 inh,Gal4-VP16 FLuc,Sfp inh
CCOc1ccc(-n2c(N)c(-c3nc4ccccc4[nH]3)sc2=S)cc1,0,?,0,?,0
Cc1cc(NS(=O)(=O)c2ccc(NC(NC(=O)C(C(F)(F)F)C(F)(F)F)(C(F)(F)F)C(F)(F)F)cc2)no1,5.97µM,0,?,0,0
NNc1nc(Nc2ccccc2)nc(Nc2ccccc2)n1,0,15.8µM,0,0,0
O=C(Nc1ccc(F)cc1)C(c1ccccc1)N1CCN(S(=O)(=O)c2c(F)cccc2F)CC1 (stereo not given),0,0,7.94µM,0,0
COCCNC(=O)[C@H](C)/C=C/C(NC(=O)OCc1ccccc1)c1ccc(C(=O)OC)cc1 (stereo not given in full),-,0,?,0,0
CN(C)/C=C/c1onc(-c2ccccc2Cl)c1C#N,0,?,6.31µM,0,0
CC(C)(C)C(=O)Nc1ccc(C(=O)Nc2cccc(Oc3ccc(C(=O)O)c(C(=O)O)c3)c2)cc1,0,?,-,11µM,0
CCCN(CC(=O)Nc1ccccc1OC)Cc1c(O)ccc2ccccc12,9.47µM,0,-,0,0
COc1cc(C)c(CC/C(C)=C/C=C/C(C)=O)c(C)c1C,-,0,?,0,?
O=C(c1ccc2c(=O)n3c(nc2c1)CCCCC3)N1CCN(c2ccc(F)cc2)CC1,0,0,?,0,?
O=S1(=O)CCOC[C@H](CC2CCCCC2)N1Cc1ccccc1,0,0,-,0,0
Nc1nonc1-n1nnc(C(=O)c2ccccc2)c1-c1ccccc1,0,0,2.8µM,0,0

# Source: PubChem
